# hgDAF12 agonist = agonists of H. glycines DAF-12 nuclear receptor; 370,000 tested, 1.8% active; HEK293 GAL4-hgDAF12 UAS-luciferase reporter, agonist luminescence; normalized to butyrate control; AID 687014; activation, % at 6.8 µM;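 active = activation above a cutoff set at the mean of all screened compounds plus 3 SD, cut at about 10% in these data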;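 also: 0% = DMSO wells and 100% = sodium butyrate wells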
# hcDAF12 agonist = activators of H. contortus DAF-12 nuclear receptor. HEK293 hcDAF-12 lit1-tk-luc reporter, luminescence; 0% DMSO, 100% Δ7-dafachronic acid. activation, % at 6.8 µM. 370,000 tested, 1.4% active. AID 652067;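 active = activation above the mean of all tested compounds plus 3 SD, cut at about 5.5% in these data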;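 also: 100% = response to 3 µM Δ7-dafachronic acid high control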
# SMARCA2 activ = activators of SMARCA2 function; 370,000 tested, 1% active; activation, % at 9.1 µM; MG213 cells, MMTV-luciferase reporter, dexamethasone, overnight; in the data active = activation above about 7.8%;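 also: 0% = vehicle wells and 100% = reference activator wells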
# DAX1 inh-1 = NR0B1 (DAX1) inhibition; P51843; HEK293 Gal4-DAX1 luciferase reporter, luminescence; 340,000 tested, 0.99% active; inhibition, % at 6.75 µM; AID 504766;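 active = inhibition above the mean over all tested compounds plus 3 SD, cut at about 4.2% in these data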;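 also: 0% = DAX1-transfected cells with DMSO and 100% = empty-vector control cells with DMSO; inhibition shows as a rise in luminescence from relieved DAX1 repression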
# DAX1 inh-2 = blocks DAX1 repression of SF-1 activated StAR promoter. HEK293T StAR-luciferase reporter, SF-1/DAX-1 repression relief. 370,000 tested, 1.1% active. inhibition, % at 6.8 µM. AID 652010;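 active = inhibition above the mean over all tested compounds plus 3 SD, cut at about 3.6% in these data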;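 also: 0% = DAX-1 cells with DMSO and 100% = cells lacking DAX-1 with DMSO; higher inhibition means more luminescence from relief of DAX-1 repression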
# ssDAF12 agonist = activates DAF-12 receptor from parasite S. stercoralis; activation, % at 6.8 µM; 370,000 tested, 1% active; HEK293 ssDAF-12/GRIP1 lit1-tk-luc reporter, luminescence; % of 3 µM dafachronic acid response;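 active = activation above the mean over all tested compounds plus 3 SD, cut at about 0.9% in these data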;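 also: 0% = DMSO-only wells and 100% = 3 µM delta7-dafachronic acid wells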
# hgDAF12 conf = hgDAF-12 agonism, confirmation assay; HEK293 GAL4-hgDAF12 luciferase reporter, agonist mode; percent of butyrate response; shares compounds with hgDAF12 agonist; activation, % at 6.8 µM; 3,300 tested, 80% active;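 active = mean activation over triplicate wells above the hit cutoff derived from the earlier primary screen, cut at about 11% in these data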;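 also: 0% = DMSO low control and 100% = 2 mM sodium butyrate high control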
# LXR ag 2 = LXR-beta agonism as DAF-12 counter-screen; shares compounds with hgDAF12 agonist; HEK293 Gal4-LXR luciferase reporter, 24 h; activation, % at 6.8 µM; 3,300 tested, under 10 active; AID 743051;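 active = mean activation of the triplicate above a set limit carried over from the primary screen, none filed active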
# Target sequence (P55055 whole entry, looked up, the tested form may be a part): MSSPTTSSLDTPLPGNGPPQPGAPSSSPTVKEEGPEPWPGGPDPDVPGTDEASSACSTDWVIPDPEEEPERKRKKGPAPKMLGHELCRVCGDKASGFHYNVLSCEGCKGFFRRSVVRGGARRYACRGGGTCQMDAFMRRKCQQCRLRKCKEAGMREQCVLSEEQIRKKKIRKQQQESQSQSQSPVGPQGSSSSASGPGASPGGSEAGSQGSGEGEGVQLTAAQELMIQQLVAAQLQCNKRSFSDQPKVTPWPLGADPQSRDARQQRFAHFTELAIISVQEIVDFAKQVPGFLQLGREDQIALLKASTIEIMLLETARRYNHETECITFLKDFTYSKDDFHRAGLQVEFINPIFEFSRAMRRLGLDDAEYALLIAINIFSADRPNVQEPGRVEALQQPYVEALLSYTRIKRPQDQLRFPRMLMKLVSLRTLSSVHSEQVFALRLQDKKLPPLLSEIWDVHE
# Starred values were filed as active, the others as inactive; · = not tested or not shown. This is a sample that favours compounds with a hit; in the whole collection about 4.8% have one here.
SMILES,hgDAF12 agonist,hcDAF12 agonist,SMARCA2 activ,DAX1 inh-1,DAX1 inh-2,ssDAF12 agonist,hgDAF12 conf,LXR ag 2
OCCOCCNc1ncnc2c1cnn2-c1ccc(Cl)cc1,15*,5,6,3,4.5*,0,17*,1
O=C(Nc1ccc(F)cc1)C1CC2CCC1C2 (stereo not given),2,-2,3,0,0,-1,·,·
Cc1ccc2nc(-c3ccc(NC(=O)CSc4nnc(-c5cc(C)[nH]n5)n4N)cc3)sc2c1,13*,1,1,·,4.4*,0,11*,1
COc1ccc(CCC(=O)NCCOc2ccc(Cl)cc2)cc1,3,-1,1,0,1,0,·,·
Cc1csc(NC(=O)Nc2cccc(Cl)c2)n1,17*,4,4,1,2,0,14*,1
COC(=O)c1sc(C(F)(F)F)c(-c2ccccc2)c1S(=O)(=O)N1CCCC1,-2,-1,0,-1,0,-1,·,·
CN(C(=O)c1ccco1)c1nnc(-c2ccc(F)cc2)s1,9,5,6,1,1,0,·,·
CCCn1ncc2c(Nc3ccc(C)c(C)c3)ncnc21,13*,6.5*,0,0,1,0,7,1
O=C1C(Nc2ccccc2)=C2CCCC=C2N1c1ccccc1,14*,5,7,2,4.2*,0,3,0
Cc1ccc(Nc2ncccc2C(N)=O)cc1,14*,4,2,2,3,0,13*,1
O=C(Cc1ccccc1)Nc1ccc2c(c1)OC1(CCCC1)O2,14*,1,6,0,4,0,15*,0
Clc1ccsc1-c1csc(-c2cccnc2)n1,8,5,6,1,0,1,·,·
O=C(O)COn1c(-c2ccccc2)nc2ccc([N+](=O)[O-])cc21,14*,4,7.8*,2,3,1,13*,1
CC(=O)N1CCN(c2ccc(NC(=O)c3ccccc3Cl)cc2)CC1,3,0,0,0,0,-1,·,·
CCCCOC(=O)Nc1ccc(N2CCCCC2)cc1,13*,4,1,1,3,0,13*,1
Cc1cc(C(=O)COC(=O)c2ccc(O)cc2)c(C)n1Cc1ccco1,13*,6.0*,2,1,4.2*,0,16*,0
COc1ccccc1C(=O)N/N=C1/NC(=O)CC(C(=O)Nc2ccccc2)S1 (stereo not given),0,3,-1,1,0,-1,·,·
CCOc1ncccc1C(=O)OCC(=O)c1cc(C)n(Cc2ccco2)c1C,5,3,2,0,2,0,·,·
Cc1ccc(-c2nc3cccnc3s2)cc1NS(C)(=O)=O,14*,6.4*,3,1,3,0,7,0
COc1cccc2cc(C(C)=O)oc12,2,-1,-3,-1,0,-2,·,·
CCc1nc(Nc2ccncc2)c2oc3ccccc3c2n1,19*,1,7,1,0,-1,8,0
COc1ccc(C(=O)NC2CCCc3c2cnn3-c2ccccc2F)cc1OC (stereo not given),-3,-4,-3,-1,-7,-2,·,·
CCCC(=O)NC(=S)Nc1cccc(NC(=O)c2ccccc2)c1,0,-2,1,-1,0,-1,·,·
COCc1cc(C)nc(SCc2ccccc2Cl)c1C#N,-4,-4,-1,0,0,-1,·,·
CCOc1ccc(NC(=O)NC2CC(=O)N(c3ccc(OC)cc3)C2)cc1 (stereo not given),-1,-1,-2,1,0,-1,·,·

# Assay outcomes deposited in PubChem by The Scripps Research Institute Molecular Screening Center.
